In PubChem BioAssay (NCI):
The panel holds about 83,000 compounds, 20% with a hit somewhere; the sample as a whole holds those more often.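 Compound tested at a single concentration for 48 hours in 96-well plates; a percent growth value below 10 was scored as active.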 Activity calls are given as the source filed them.

Tests used:
Test in all cases: NCI-60 one-dose screen, 48 h (100 = growth as untreated, 0 = no growth, -100 = all killed)
Conditions in all cases: 10 µM unless noted
[1] = system: DU-145 prostate
[2] = system: K-562 leukemia
[3] = system: MALME-3M melanoma
[4] = system: MDA-MB-231 breast
[5] = system: RXF 393 renal
[6] = system: SF-268 CNS
[7] = system: SF-295 CNS
[8] = system: SF-539 CNS
[9] = system: UACC-257 melanoma
[10] = system: M14 melanoma
[11] = system: HCT-15 colon
[12] = system: HT29 colon
[13] = system: SNB-19 CNS
[14] = system: U251 CNS
[15] = system: PC-3 prostate
[16] = system: SK-MEL-5 melanoma
[17] = system: UACC-62 melanoma
[18] = system: LOX IMVI melanoma
[19] = system: SK-MEL-28 melanoma

Measured: growth

COc1ccc(C(=O)/C=C/c2ccc(C)cc2)cc1S(N)(=O)=O
active: [2] 3.04%
inactive: [1] 47.3% | [3] 96.9% | [4] 58.9% | [5] 74.4% | [6] 72.4% | [7] 91.3% | [8] 25% | [9] 83.2% | [10] 71.1% | [11] 22.8% | [12] 45.7% | [13] 14.5% | [14] 17.1% | [15] 50.4% | [16] 82.2% | [17] 61.2% | [18] 28.8% | [19] 98.1%

c1ccc2c(-c3cnn4cc(-c5ccc(N6CCNCC6)cc5)cnc34)ccnc2c1
active: [1] -83.4% | [2] -23.6% | [3] -89.5% | [4] -67.8% | [5] -77.5% | [6] -62.3% | [7] -93.5% | [8] -95.4% | [9] -72.1% | [10] -81.9% | [11] -55.6% | [12] -76.9% | [13] -57.8% | [14] -79% | [15] -12% | [16] -84.7% | [17] -84.2% | [18] -85.8% | [19] -90.7%

COc1ccc(N2C(=O)/C(=C/C(Cl)=C/c3ccc([N+](=O)[O-])cc3)SC2=S)cc1
inactive: [3] 26.4% | [6] 12.3% | [9] 48.2% | [10] 12.3% | [19] 13.7%
active: [1] 5.02% | [2] 0.935% | [4] 7.73% | [5] -77.9% | [7] -32.1% | [8] -22.8% | [11] -24.1% | [12] -20.9% | [13] 2.68% | [14] -83.1% | [15] 2.17% | [17] -25.2% | [18] -86.2%

CC/C(=C(/c1ccc(Cl)cc1)c1ccc(OCCCN(C)C)cc1)c1ccc(OC)cc1
active: [2] -27.4% | [12] 1.68% | [14] 6.12%
inactive: [1] 85.7% | [3] 74.1% | [4] 76.3% | [5] 53.1% | [6] 84.2% | [7] 88.5% | [8] 82.8% | [9] 84.7% | [10] 32.8% | [11] 12.8% | [13] 82.8% | [15] 49.3% | [16] 63.4% | [17] 104% | [18] 16.6% | [19] 76.6%

Cc1[nH]c(C2CC(c3ccc(C(F)(F)F)c(F)c3)=NN2C)c(C)c1C(=O)NCC(F)(F)F (stereo not drawn)
inactive: [1] 96.3% | [2] 85.6% | [3] 93.8% | [4] 85.4% | [5] 93.7% | [6] 92.4% | [7] 94.9% | [8] 96.7% | [9] 97.9% | [10] 115% | [11] 92.2% | [12] 102% | [13] 91.9% | [14] 96.8% | [15] 98.1% | [16] 93.6% | [17] 82.3% | [18] 93.1% | [19] 101%

O=C(OCC(O)C(=O)NC12CC3CC(CC(C3)C1)C2)c1cccc(Br)c1 (stereo not drawn)
inactive: [1] 105% | [2] 89.4% | [3] 101% | [4] 92% | [5] 110% | [6] 103% | [7] 96.9% | [8] 96.2% | [9] 91.1% | [10] 95.5% | [11] 95.2% | [12] 93.5% | [13] 98.2% | [14] 97.5% | [15] 90.1% | [16] 103% | [17] 92.9% | [18] 95.2% | [19] 103%

CCN1CCN(CCOc2ccc(CNc3ccc4nc(CCC5CCCCC5)[nH]c4c3)cc2)CC1
inactive: [1] 50.3% | [5] 28.2% | [6] 54.4% | [7] 48% | [13] 39.3% | [15] 42%
active: [2] 6.76% | [3] -88.2% | [4] -31.4% | [8] -87.1% | [9] -69.4% | [10] -76.5% | [11] -17.7% | [12] 8.35% | [14] -19.7% | [16] -96.5% | [17] -16.4% | [18] -78.6% | [19] -88%

O=C(Nc1ncc(Cc2ccccc2)s1)c1ccc2c(c1)OCCO2
active: [2] 8.32% | [8] -10.4% | [11] 7.07% | [12] 4.31% | [16] -29.7%
inactive: [1] 15.2% | [3] 57.9% | [4] 39.2% | [5] 10.2% | [6] 43.2% | [7] 11.9% | [9] 45.1% | [10] 18.6% | [13] 35.4% | [14] 14.2% | [15] 27.1% | [17] 33.6% | [18] 10.6% | [19] 66.3%

CN1C(=O)N(C)C2C1NN=c1s/c(=C\c3ccc(F)cc3)c(=O)n12 (stereo not drawn)
active: [9] 1.68% | [12] 2.74%
inactive: [1] 58.5% | [2] 11.4% | [3] 31.5% | [4] 29.4% | [5] 38.5% | [6] 58.7% | [7] 28.8% | [8] 29.7% | [10] 23.1% | [11] 27.3% | [13] 34.8% | [14] 26.8% | [15] 34.8% | [16] 31.7% | [17] 26.7% | [18] 36.1% | [19] 59.4%

O=c1n(C2OC(CO)C(O)C2O)ccc2nccn12 (stereo not drawn)
inactive: [1] 107% | [2] 102% | [3] 112% | [4] 117% | [5] 162% | [6] 107% | [7] 108% | [8] 112% | [9] 100% | [10] 105% | [11] 105% | [12] 108% | [13] 114% | [14] 99% | [15] 104% | [16] 114% | [17] 111% | [18] 111% | [19] 113%

O=C1NCCN1/N=C/c1c(Cl)n(Cc2ccc(Cl)cc2)c2ccccc12
inactive: [1] 89.4% | [2] 65.2% | [3] 150% | [4] 73.9% | [5] 69.4% | [6] 104% | [7] 74.2% | [8] 87.2% | [9] 64.6% | [10] 114% | [11] 93.3% | [12] 111% | [13] 107% | [14] 75.5% | [15] 89% | [16] 68% | [17] 53.5% | [18] 72.7% | [19] 112%
